Experiment [1] can be described thus: NCI Yeast Anticancer Drug Screen. Data for the rad50 strain (AID 155).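 Also: 0% = growth of vehicle-only cultures of the same strain.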 The conditions noted are these: S. cerevisiae rad50 strain growth inhibition, stronger effect = higher value. In short, it runs like this: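 A DNA repair-deficient yeast mutant serves as the test organism; compound-induced growth inhibition is calculated against vehicle-treated cells.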
Experiment [2] in a line: NCI Yeast Anticancer Drug Screen. Data for the mec2-1 strain (AID 157). The conditions noted are these: S. cerevisiae mec2-1 strain, stronger effect = higher value. In short, it runs like this:
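Growth inhibition is read against vehicle-treated controls after compound exposure of the mec2-1 yeast strain, which is defective in DNA damage repair or cell cycle control.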

Experiment [3] in a line: NCI Yeast Anticancer Drug Screen. Data for the sgs1 mgt1 strain (AID 161).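 Also: 0% = growth of cultures given vehicle only.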 The conditions noted are these: S. cerevisiae sgs1 mgt1 strain, stronger effect = higher value. In short, it runs like this:
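Percent growth inhibition was derived by comparing compound-exposed mutant yeast with vehicle-exposed cultures. The strain carries alterations in DNA damage repair.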

Experiment [4] can be described thus: NCI Yeast Anticancer Drug Screen. Data for the cln2 rad14 strain (AID 165).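 Also: 0% = growth equal to vehicle treated cultures.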 The conditions noted are these: S. cerevisiae cln2 rad14 strain, stronger effect = higher value. In short, it runs like this:
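Growth inhibition, relative to vehicle-treated controls, is the read-out. The test organism is a yeast strain with defined genetic alterations, cln2 rad14.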

Experiment [5] in a line: NCI Yeast Anticancer Drug Screen. Data for the bub3 strain (AID 167). The conditions noted are these: S. cerevisiae bub3 mutant strain, stronger effect = higher value. In short, it runs like this: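 Inhibition values come from growth of compound-treated mutant yeast normalised to vehicle-treated controls.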
Experiment [6] is described as follows: NCI Yeast Anticancer Drug Screen. Data for the mlh1 rad18 strain (AID 175). The conditions noted are these: S. cerevisiae mlh1 rad18 strain growth inhibition, stronger effect = higher value. In short, it runs like this: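 Cells of a genetically altered yeast strain, deficient in DNA damage repair, were treated with compound. Their growth was then compared with that of vehicle-treated cultures to give inhibition.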

[7] abbreviates: at 5.0 µM (retest, dose inferred, filed as 0.5).
The mark [8] stands for this setting: at 50.0 µM (retest, dose inferred, filed as 5.0).

The panel holds about 79,000 compounds, 15% with a hit somewhere; the sample as a whole holds those more often. Values without a mark were called inactive. Active and inactive are the calls of the source. Rule as the data show it: active = growth inhibition above about 70%; inactive = the rest.

On to `OC1CCCCC1Cc1ccc(Cl)cc1` (stereo not given), for which the growth inhibition in experiment [1] (setting [7]) is -2%; in experiment [1] (setting [8]) it was 56%; in experiment [1] (at 50.0 µM), 90.5% (active); in experiment [2] (setting [7]), 4%; in experiment [2] (setting [8]) it was 26%; in experiment [2] (at 50.0 µM), 93.8% (active). In addition, the growth inhibition in experiment [3] (setting [7]) was 4%; in experiment [3] (setting [8]) it was 31%; in experiment [3] (at 50.0 µM), 65.3%; in experiment [4] (setting [7]) it was -2%; in experiment [4] (setting [8]), 30%; in experiment [4] (at 50.0 µM), 90% (active). Besides, the growth inhibition in experiment [5] (setting [7]) was 32%; in experiment [5] (setting [8]), 97% (active); in experiment [5] (at 50.0 µM), 98.8% (active); in experiment [6] (setting [7]), -2%; in experiment [6] (setting [8]), 45%; in experiment [6] (at 50.0 µM), 93.4% (active).
With `Clc1ccc([I+]c2cccs2)cc1`, the growth inhibition in experiment [1] (setting [7]) was 37%; in experiment [1] (setting [8]), 97% (active); in experiment [1] (at 50.0 µM), 98% (active); in experiment [2] (setting [7]), 51%; in experiment [2] (setting [8]), 99% (active); in experiment [2] (at 50.0 µM) it was 98.7% (active). Also, the growth inhibition in experiment [3] (setting [7]) was 45%; in experiment [3] (setting [8]) it was 98% (active); in experiment [3] (at 50.0 µM), 8.95%; in experiment [4] (setting [7]), 33%; in experiment [4] (setting [8]), 97% (active); in experiment [4] (at 50.0 µM), 97.7% (active). The growth inhibition is 66% in experiment [5] (setting [7]); 97% (active) in experiment [5] (setting [8]); 98% (active) in experiment [5] (at 50.0 µM); 72% (active) in experiment [6] (setting [7]); 98% (active) in experiment [6] (setting [8]); 99% (active) in experiment [6] (at 50.0 µM).
As to `O=[N+]([O-])c1c(Cl)ccc2nsnc12`, the growth inhibition in experiment [1] (setting [7]) is 24%; in experiment [1] (setting [8]) it was 97% (active); in experiment [1] (at 50.0 µM), 99.4% (active); in experiment [2] (setting [7]), -27%; in experiment [2] (setting [8]) it was 97% (active); in experiment [2] (at 50.0 µM) it was 99.2% (active). Further, the growth inhibition in experiment [3] (setting [7]) was -14%; in experiment [3] (setting [8]) it was 98% (active); in experiment [3] (at 50.0 µM), 98.8% (active); in experiment [4] (setting [7]), -56%; in experiment [4] (setting [8]) it was 84% (active); in experiment [4] (at 50.0 µM), 98.6% (active). In addition, the growth inhibition in experiment [5] (setting [7]) was -49%; in experiment [5] (setting [8]), 96% (active); in experiment [5] (at 50.0 µM), 98.5% (active); in experiment [6] (setting [7]), -50%; in experiment [6] (setting [8]), 97% (active); in experiment [6] (at 50.0 µM) it was 99% (active).
As for `COc1cccc(/C=N/N(C)C)c1O`, the growth inhibition in experiment [1] (setting [7]) was 0%; in experiment [1] (setting [8]) it was 29%; in experiment [1] (at 50.0 µM), 56%; in experiment [2] (setting [7]) it was -6%; in experiment [2] (setting [8]), -17%; in experiment [2] (at 50.0 µM), 9.05%. The growth inhibition in experiment [3] (setting [7]) is -2%; in experiment [3] (setting [8]), 21%; in experiment [3] (at 50.0 µM), -1.75%; in experiment [4] (setting [7]) it was 0%; in experiment [4] (setting [8]), -8%; in experiment [4] (at 50.0 µM) it was 11.4%. For the same compound, the growth inhibition was 12% in experiment [5] (setting [7]); 29% in experiment [5] (setting [8]); 1.4% in experiment [5] (at 50.0 µM); 7% in experiment [6] (setting [7]); 28% in experiment [6] (setting [8]); 19.6% in experiment [6] (at 50.0 µM).
As to `Cc1cc(NCCCCCCCCCC[n+]2c(C)cc(N)c3ccccc32)c2ccccc2n1`, the growth inhibition in experiment [1] (setting [7]) is 71% (active); in experiment [1] (setting [8]), 99% (active); in experiment [1] (at 50.0 µM), 89.8% (active); in experiment [2] (setting [7]) it was 94% (active); in experiment [2] (setting [8]), 99% (active); in experiment [2] (at 50.0 µM), 92.2% (active). The growth inhibition in experiment [3] (setting [7]) is 97% (active); in experiment [3] (setting [8]), 99% (active); in experiment [3] (at 50.0 µM), 91.5% (active); in experiment [4] (setting [7]) it was 95% (active); in experiment [4] (setting [8]), 99% (active); in experiment [4] (at 50.0 µM), 90% (active). For the same compound, the growth inhibition in experiment [5] (setting [7]) is 96% (active); in experiment [5] (setting [8]), 99% (active); in experiment [5] (at 50.0 µM), 90.9% (active); in experiment [6] (setting [7]) it was 95% (active); in experiment [6] (setting [8]), 99% (active); in experiment [6] (at 50.0 µM) it was 90.6% (active).
As to `O=C(NC1CCN(Cc2ccccc2)CC1)c1cccc(I)c1`, the growth inhibition in experiment [1] (setting [7]) was 49%; in experiment [1] (setting [8]), 68%; in experiment [1] (at 50.0 µM) it was 51.7%; in experiment [2] (setting [7]) it was 39%; in experiment [2] (setting [8]), 64%; in experiment [2] (at 50.0 µM), 58%. In addition, the growth inhibition was 57% in experiment [3] (setting [7]); 73% (active) in experiment [3] (setting [8]); 81% (active) in experiment [3] (at 50.0 µM); 84% (active) in experiment [4] (setting [7]); 88% (active) in experiment [4] (setting [8]); 82.2% (active) in experiment [4] (at 50.0 µM). The growth inhibition in experiment [5] (setting [7]) is 62%; in experiment [5] (setting [8]), 65%; in experiment [5] (at 50.0 µM), 70% (active); in experiment [6] (setting [7]), 73% (active); in experiment [6] (setting [8]), 59%; in experiment [6] (at 50.0 µM), 67.5%.
In the case of `COc1cccc(C2c3cc4c(cc3OC(N3CCCC3)C2c2ccccc2)OCO4)c1O` (stereo not given), the growth inhibition in experiment [1] (setting [7]) is 24%; in experiment [1] (setting [8]), 98% (active); in experiment [1] (at 50.0 µM), 8.35%; in experiment [2] (setting [7]), 19%; in experiment [2] (setting [8]), 99% (active); in experiment [2] (at 50.0 µM), 13%. Further, the growth inhibition in experiment [3] (setting [7]) is -2%; in experiment [3] (setting [8]) it was 95% (active); in experiment [3] (at 50.0 µM), 29.4%; in experiment [4] (setting [7]) it was -7%; in experiment [4] (setting [8]), 96% (active); in experiment [4] (at 50.0 µM) it was 13.2%. The growth inhibition is 6% in experiment [5] (setting [7]); 95% (active) in experiment [5] (setting [8]); 26.4% in experiment [5] (at 50.0 µM); 18% in experiment [6] (setting [7]); 98% (active) in experiment [6] (setting [8]); 32.2% in experiment [6] (at 50.0 µM).
With `OC1c2ccccc2C2(O)C1C(c1ccccc1)C(c1ccccc1)C2(O)c1ccccc1` (stereo not given), the growth inhibition in experiment [1] (setting [7]) was 32%; in experiment [1] (setting [8]), 95% (active); in experiment [1] (at 50.0 µM) it was 96.7% (active); in experiment [2] (setting [7]), -1%; in experiment [2] (setting [8]) it was 97% (active); in experiment [2] (at 50.0 µM), 97% (active). Also, the growth inhibition in experiment [3] (setting [7]) was 25%; in experiment [3] (setting [8]), 96% (active); in experiment [3] (at 50.0 µM), 98% (active); in experiment [4] (setting [7]), -4%; in experiment [4] (setting [8]), 94% (active); in experiment [4] (at 50.0 µM) it was 95.1% (active). Further, the growth inhibition in experiment [5] (setting [7]) is -1%; in experiment [5] (setting [8]), 95% (active); in experiment [5] (at 50.0 µM), 94.8% (active); in experiment [6] (setting [7]), 30%; in experiment [6] (setting [8]), 94% (active); in experiment [6] (at 50.0 µM), 95.7% (active).
As to `NC(=S)SCCC(=O)O`, the growth inhibition in experiment [1] (setting [7]) was -2%; in experiment [1] (setting [8]) it was 4%; in experiment [1] (at 50.0 µM), -31.1%; in experiment [2] (setting [7]) it was -6%; in experiment [2] (setting [8]), -21%; in experiment [2] (at 50.0 µM), -41.5%. In addition, the growth inhibition in experiment [3] (setting [7]) is -10%; in experiment [3] (setting [8]), -14%; in experiment [3] (at 50.0 µM), -3.95%; in experiment [4] (setting [7]), -3%; in experiment [4] (setting [8]), -4%; in experiment [4] (at 50.0 µM), 40.1%. For the same compound, the growth inhibition in experiment [5] (setting [7]) is -11%; in experiment [5] (setting [8]), -19%; in experiment [5] (at 50.0 µM), -21.9%; in experiment [6] (setting [7]), -16%; in experiment [6] (setting [8]), -4%; in experiment [6] (at 50.0 µM), 2.85%.
With `Oc1ccc(C2CCCCC2)c(O)c1`, the growth inhibition was -2% in experiment [1] (setting [7]); 42% in experiment [1] (setting [8]); 75.5% (active) in experiment [1] (at 50.0 µM); 2% in experiment [2] (setting [7]); 53% in experiment [2] (setting [8]); 61.4% in experiment [2] (at 50.0 µM). Besides, the growth inhibition is 7% in experiment [3] (setting [7]); 37% in experiment [3] (setting [8]); 66% in experiment [3] (at 50.0 µM); 30% in experiment [4] (setting [7]); 45% in experiment [4] (setting [8]); 65.8% in experiment [4] (at 50.0 µM). Besides, the growth inhibition in experiment [5] (setting [7]) is 7%; in experiment [5] (setting [8]), 66%; in experiment [5] (at 50.0 µM), 67.3%; in experiment [6] (setting [7]), 2%; in experiment [6] (setting [8]), 72% (active); in experiment [6] (at 50.0 µM), 65.8%.
